Experiment [1] can be described thus: blockers of polyQ-driven CASP3 activation – cell-based (AID 1583). The note with it: polyglutamine-induced caspase-3 activation, cell assay; stronger effect = higher value;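 tested at 10 µM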.
The nature of experiment [2]: yeast 75Q aggregation reduction – 75Q-TubU reporter (AID 1593). The note with it: Yeast 75Q polyglutamine aggregation reporter.
Experiment [3] can be described thus: restoration of touch response, mutant HTT neurons – whole organism, C. elegans mechanosensory neurons, N-terminal huntingtin (AID 1599). The following applies: C. elegans polyQ-huntingtin mechanosensory neurons, stronger effect = higher value.
The nature of experiment [4]: blockers of cytochrome c efflux from mitochondria – biochemical, purified mitochondria (AID 1603).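 Further: mouse liver mitochondria challenged with calcium chloride; signal normalized to the plate average as 100%.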 The following applies: stronger effect = lower value.
Experiment [5] can be described thus: polyglutamine aggregate formation blockers (AID 1604). The note with it: polyglutamine-induced protein aggregation inhibition assay; stronger effect = higher value; tested at 2.5 µM.
The nature of experiment [6]: glutamate transport activators, MN-1 cells, MN-1 cell line (AID 1612).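 Further: tested at 1 µM final; 0% = mean of DMSO vehicle wells on each plate; positive means more glutamate uptake than control and negative means less.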 The note with it: MN-1 motor neuron cells, stronger effect = higher value.
Experiment [7] can be described thus: 75Q-TubH aggregate inhibition, S. cerevisiae, yeast (AID 1616). The following applies: S. cerevisiae 75Q-TubH polyglutamine aggregation suppression; stronger effect = higher value.
Experiment [8] can be described thus: P. berghei load reduction in hepatocytes – cell-based, HepG2, luciferase luminescence, HepG2 viability, primary screen (AID 624349; in the data active means parasite load remaining mostly below about 12%, no sharp cut-off; inactive means mostly above about 10%;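 further: 100% = mean of DMSO negative control wells on the same plate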). The following applies: P. berghei liver stage in HepG2, luciferase luminescence, concentration not given here; parasite load remaining: stronger effect = lower value; viability: measured here: HepG2 viability without parasites.
In experiment [9] the target is 6-phosphogluconate dehydrogenase, decarboxylating (Homo sapiens) (UniProt P52209). In words: inhibition of human phosphogluconate dehydrogenase – biochemical, recombinant enzyme, NADPH absorbance, primary screen (AID 1159550). The following applies: recombinant 6PGD, NADPH absorbance 341 nm; at 10 µM; stronger effect = higher value.
Chain of 6-phosphogluconate dehydrogenase, decarboxylating (Homo sapiens) (P52209 whole entry, looked up): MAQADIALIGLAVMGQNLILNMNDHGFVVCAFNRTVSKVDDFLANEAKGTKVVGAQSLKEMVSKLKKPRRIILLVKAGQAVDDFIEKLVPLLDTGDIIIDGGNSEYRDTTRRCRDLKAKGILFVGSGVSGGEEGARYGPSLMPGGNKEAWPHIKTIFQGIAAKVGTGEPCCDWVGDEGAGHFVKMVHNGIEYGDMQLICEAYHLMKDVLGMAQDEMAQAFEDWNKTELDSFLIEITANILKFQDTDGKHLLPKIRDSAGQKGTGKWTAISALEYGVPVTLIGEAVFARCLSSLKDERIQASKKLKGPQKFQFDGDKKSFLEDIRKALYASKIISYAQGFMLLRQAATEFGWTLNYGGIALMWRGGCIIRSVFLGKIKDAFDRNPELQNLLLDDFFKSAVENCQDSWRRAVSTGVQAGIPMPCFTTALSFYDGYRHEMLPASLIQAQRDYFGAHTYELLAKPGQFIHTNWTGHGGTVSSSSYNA
Experiment [10] in a line: viability loss in pontine glioma line – cell-based, SU-DIPG-XIII, MIPE4.0, CellTiter-Glo, qHTS, dose response (AID 1347061; cut-off not given, nearly all actives have AC50 up to about 37 µM;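 further: cells exposed to compound for 48 hours before readout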). The note with it: CellTiter-Glo ATP luminescence.
Experiment [11] is described as follows: viability loss in pontine glioma line – cell-based, JHH-DIPG-1, MIPE4.0, CellTiter-Glo, qHTS, dose response (AID 1347062; cut-off not given, nearly all actives have AC50 up to about 27 µM). The note with it: JHH-DIPG-1 viability, CellTiter-Glo ATP luminescence. (In general: Cellular ATP, detected with luciferase, serves as a proxy for viable cell number.)
Experiment [12] in a line: viability loss in pontine glioma line – cell-based, SU-DIPG-IV, MIPE4.0, CellTiter-Glo, qHTS, dose response (AID 1347063; cut-off not given, nearly all actives have AC50 up to about 30 µM;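 further: compound exposure lasted 48 hours before the viability readout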). The following applies: CellTiter-Glo ATP luminescence.
The nature of experiment [13]: JHH-DIPG-1 glioma cell viability, MIPE5.0 library, CellTiter-Glo luminescence, qHTS (AID 1347067; cut-off not given, nearly all actives have AC50 up to about 26 µM;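 further: cells exposed to compound for 48 hours before readout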). The following applies: JHH-DIPG-1 glioma viability, CellTiter-Glo ATP luminescence.
Experiment [14] is described as follows: MELAS cybrid and Rieske KO viability enhancers – cell-based, MELAS cybrids, Rieske KO mouse fibroblasts, CellTiter-Glo, primary screen (AID 1508586;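 active means mean z-score across replicates of 1.96 or higher in either the MELAS or the Rieske mutant cell line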;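 further: z relative to plate mean and SD of compound and empty wells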). The note with it: low glucose.
For experiment [15], the target named is Mitogen-activated protein kinase 7 (Homo sapiens) (UniProt Q13164). Put plainly: Gal4-ERK5 driven luciferase induction – cell-based, HTS, primary screen (AID 1508626;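 active means luciferase signal above three times the same-plate solvent-only control wells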;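 further: luciferase driven by Gal4-ERK5 fusion binding five Gal4 sites before minimal TATA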). The note with it: HeLa Gal4-ERK5 transactivation, 18 h, at 5 µM, stronger effect = higher value.
Chain of Mitogen-activated protein kinase 7 (Homo sapiens) (Q13164 whole entry, looked up, the tested form may be a part): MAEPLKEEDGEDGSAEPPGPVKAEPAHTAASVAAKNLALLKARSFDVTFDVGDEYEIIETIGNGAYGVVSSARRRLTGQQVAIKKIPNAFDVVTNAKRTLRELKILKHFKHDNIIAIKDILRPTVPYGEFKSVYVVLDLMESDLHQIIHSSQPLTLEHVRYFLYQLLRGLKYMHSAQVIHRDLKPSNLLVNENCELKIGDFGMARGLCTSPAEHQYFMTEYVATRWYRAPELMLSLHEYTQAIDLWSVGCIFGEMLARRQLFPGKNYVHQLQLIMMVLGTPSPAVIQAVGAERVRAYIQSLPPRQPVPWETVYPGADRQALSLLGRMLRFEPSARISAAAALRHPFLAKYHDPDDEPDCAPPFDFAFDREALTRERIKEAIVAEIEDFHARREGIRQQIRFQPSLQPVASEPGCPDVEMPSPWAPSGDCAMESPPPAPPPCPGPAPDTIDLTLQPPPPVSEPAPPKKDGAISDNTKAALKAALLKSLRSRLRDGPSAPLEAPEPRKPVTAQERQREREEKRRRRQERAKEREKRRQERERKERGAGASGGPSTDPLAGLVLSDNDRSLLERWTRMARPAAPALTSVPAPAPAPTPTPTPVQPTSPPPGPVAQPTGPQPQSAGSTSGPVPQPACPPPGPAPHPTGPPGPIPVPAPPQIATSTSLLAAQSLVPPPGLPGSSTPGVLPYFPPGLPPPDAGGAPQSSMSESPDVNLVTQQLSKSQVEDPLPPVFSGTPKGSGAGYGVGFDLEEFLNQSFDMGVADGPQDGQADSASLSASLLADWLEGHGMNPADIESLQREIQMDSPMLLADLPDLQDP
Experiment [16] is described as follows: galactose survival enhancers in mitochondrial complex I cybrids – cell-based, galactose medium, ATP luminescence, primary screen (AID 1645843;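 active means z-score of at least 1.8 in each of two replicates, scored against plate mean and spread of sample wells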;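 further: positive z means more ATP and so rescue of galactose-driven cybrid death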). The following applies: complex I mutant cybrid cells, 72 h, stronger effect = higher value.
Experiment [17] is described as follows: viability loss with induced miR-34 in A549 – imaging, A549 dox-inducible miR-34, nuclei and caspase counts, primary screen (AID 1347080;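 active means compounds whose cell count with miR-34 switched on is under 0.7 times the count with it off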). The note with it: A549 miR-34 inducible, Hoechst nuclei count, 48 h.
The nature of experiment [18]: EMT-state selective cytotoxicity in co-culture – imaging, PC-3E GFP, TEM4-18 mCherry, primary screen (AID 1345086;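 active means compounds killing one labelled cell type while sparing the other, by normalised counts and ratio limits, not self-fluorescent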;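 on all read-outs here: cells exposed to compound for 72 h before imaging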;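 on red/green cell ratio (normalised): normalised mesenchymal count divided by normalised epithelial count so high means epithelial killing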). The following applies: PC-3E GFP / TEM4-18 mCherry co-culture, imaging cell counts, at 1 µM; for red/green cell ratio (normalised): actives lie on both sides, counts scaled to control wells, 1 = unselective.
Where [19] appears, read: MELAS cybrid survival, CellTiter-Glo 48 h, stronger effect = higher value.
Setting [20] is: Rieske KO mouse fibroblast survival, CellTiter-Glo 72 h.
Where [21] appears, read: measured here: epithelial PC-3E GFP cell survival.
Setting [22] is: measured here: mesenchymal TEM4-18 mCherry cell survival.

The term inhibition denotes the drop in the measured response relative to a control, in per cent. For orientation: viability means a read-out of living cells in per cent, often relative to untreated cells.

Molecules are shown by their SMILES. Values joined by “and” are separate entries in the source; they are usually repeats but may differ in a detail not shown here. Equal values may be shown once. Records with an inconclusive call do not appear. For part of these data: Potency and affinity values are given separately. Active and inactive are the calls of the source.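 How the source made its calls, unless noted: active means at least 20% inhibition of 6-phosphogluconate dehydrogenase activity; inactive means the rest.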

Consider `O=c1c(-c2ccc(O)cc2)coc2cc(O)ccc12`, for which the values for the inhibition in [1] and in experiment [9] were -30.4% and 6.36% (inactive), respectively. This compound gave a score in [2] of 1. Moreover, the rescue above control in experiment [3] turned out to be 2.42. In addition, the cytochrome c release ratio in [4] stood at 0.87. Moreover, in experiment [5], the inhibition of aggregation was found to be 27.9%. The compound also came in with a glutamate uptake change in experiment [6] of 12%. Moreover, the aggregation suppression score in experiment [7] is 1.43. In addition, the parasite load remaining in [8] was 225% (inactive). For the same compound, in experiment [8], the viability was 94.2%. Besides, the compound was classed as inactive in experiment [10], in experiment [11], in experiment [12] and in [13]. Further, the z-score in experiment [14] (setting [19]) is -0.189 (inactive); in experiment [14] (setting [20]), -0.724; in [16], 0.775 (inactive) and 0.485 (inactive). Moreover, the luciferase signal in experiment [15] was 120 AU (inactive).

`O=C(O)c1cc([N+](=O)[O-])ccc1NCCCc1ccccc1`: the inhibition was 58.5% in experiment [1] and 11.2% (inactive) in experiment [9]. Moreover, the score in experiment [2] stood at 0.73. Further, in experiment [3], the rescue above control turned out to be 1.37. Further, in experiment [4], the cytochrome c release ratio was 0.78. Further, the inhibition of aggregation in experiment [5] came out at 4.16%. The glutamate uptake change in experiment [6] came out at 5.28%. In experiment [7], the aggregation suppression score turned out to be 0.265. Moreover, the fold change in [17] (stronger effect = lower value, cell number ratio, induced over uninduced) was 1.03 (inactive) and 0.858 (inactive) and 0.935 (inactive); in experiment [17] (measured here: relative caspase fold change +Dox/-Dox), 1.22 and 0.934 and 0.883. Besides, the cell count in experiment [17] (measured here: total cells with miR-34 induction, stronger effect = lower value) is 10800 and 5570 and 8160; in experiment [17] (measured here: total cells without miR-34 induction), 10500 and 6480 and 8730. Also, the z-score in experiment [16] is 0.305 (inactive) and -0.425 (inactive).

With `N#Cc1ccc2c(c1)N(CCCN1CCC(O)CC1)c1ccccc1S2`, the inhibition in experiment [1] is -41.8%; in experiment [9], -2.33% (inactive). This compound yielded a score in [2] of 1.21. This compound had a rescue above control in [3] of 2.76. Further, in [4], the cytochrome c release ratio came to 0.74. The inhibition of aggregation in experiment [5] was 41.2%. Also, the glutamate uptake change in experiment [6] was found to be 8.34%. For the same compound, the aggregation suppression score in experiment [7] is 1.12. The parasite load remaining in experiment [8] was 134% (inactive). The viability in [8] is 87.2%. For the same compound, in [18], the red/green cell ratio (normalised) is 1.05 (inactive). The normalised cell number in [18] (setting [21]) came to 0.87; in experiment [18] (setting [22]), 0.92. Moreover, the luciferase signal in experiment [15] was 96 AU (inactive).

For `CC(=O)O[C@H]1C[C@@H](OC(C)=O)C(C)(C)C2CC(=O)[C@]3(C)C(CC[C@@]4(C)[C@H](C(=O)O)OC(=O)C5OC543)[C@]21C` (stereo partly drawn), in experiment [9], the inhibition was 1.04% (inactive). Besides, the red/green cell ratio (normalised) in experiment [18] was 1 (inactive). In addition, the normalised cell number in experiment [18] (setting [21]) and in experiment [18] (setting [22]) was 0.99 throughout. Moreover, the luciferase signal in experiment [15] is 120 AU (inactive).

As to `C=NC(C(=O)NC1C(=O)N2C1SC(C)(C)C2C(=O)O)c1ccccc1` (stereo not drawn), the results for the inhibition in [1] and in experiment [9] were 15.2% and -2.44% (inactive), respectively. In addition, in [2], the score was found to be 0.85. The same compound gave a rescue above control in experiment [3] of -2.5. For the same compound, the cytochrome c release ratio in [4] came to 0.48. Also, the inhibition of aggregation in [5] is 82%. Also, the glutamate uptake change in experiment [6] worked out at 4.77%. This compound yielded an aggregation suppression score in experiment [7] of 0.649. The parasite load remaining in [8] was 130% (inactive). In experiment [8], the viability turned out to be 74.4%. Moreover, the red/green cell ratio (normalised) in [18] is 1.12 (inactive). Besides, the normalised cell number in experiment [18] (setting [21]) is 0.88; in [18] (setting [22]), 0.99.

With `CC(CCc1ccc(O)cc1)NCCc1ccc(O)c(O)c1` (stereo not drawn), the parasite load remaining in experiment [8] was 118% (inactive) and 72.9% (inactive) and 42.2% (inactive). Further, the viability in experiment [8] is 109% and 73.6% and 115%. In addition, the inhibition in experiment [9] was 1.78% (inactive). Besides, the compound was called inactive in [10], in [11] and in experiment [12]. Besides, the z-score is 0.557 (inactive) and -0.473 (inactive) in [14] (setting [19]); -0.00496 and 0.199 in experiment [14] (setting [20]); -1.02 (inactive) and -0.96 (inactive) and -2.02 (inactive) in [16]. Also, the luciferase signal in experiment [15] was 56 AU (inactive).

For the compound `COC(=O)c1c(OC)cc2c(c1C)Oc1c(Cl)c(O)c(Cl)c(C)c1C(=O)O2`, in experiment [9], the inhibition is -6.18% (inactive). Further, the red/green cell ratio (normalised) in experiment [18] was 1.02 (inactive). Moreover, the normalised cell number in experiment [18] (setting [21]) was 1.07; in experiment [18] (setting [22]), 1.1. In addition, the luciferase signal in experiment [15] was 56 AU (inactive).

Values taken from PubChem BioAssay.
